# Results from PubChem BioAssay AID624125 (The Scripps Research Institute Molecular Screening Center, 2012).
# Among all 360,000 compounds or so, about 2,600 (0.72%) were called active.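 Rule for the calls: active = inhibition above its plate's cutoff, the mean inhibition of sample wells plus 3 SD (cut at about 27% in these data); inactive = the rest.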 The sample as a whole holds a higher share of actives than the screen did.
# Biological target: Muscarinic acetylcholine receptor M4 (Homo sapiens) (UniProt P08173)
# Sequence (P08173 whole entry, looked up): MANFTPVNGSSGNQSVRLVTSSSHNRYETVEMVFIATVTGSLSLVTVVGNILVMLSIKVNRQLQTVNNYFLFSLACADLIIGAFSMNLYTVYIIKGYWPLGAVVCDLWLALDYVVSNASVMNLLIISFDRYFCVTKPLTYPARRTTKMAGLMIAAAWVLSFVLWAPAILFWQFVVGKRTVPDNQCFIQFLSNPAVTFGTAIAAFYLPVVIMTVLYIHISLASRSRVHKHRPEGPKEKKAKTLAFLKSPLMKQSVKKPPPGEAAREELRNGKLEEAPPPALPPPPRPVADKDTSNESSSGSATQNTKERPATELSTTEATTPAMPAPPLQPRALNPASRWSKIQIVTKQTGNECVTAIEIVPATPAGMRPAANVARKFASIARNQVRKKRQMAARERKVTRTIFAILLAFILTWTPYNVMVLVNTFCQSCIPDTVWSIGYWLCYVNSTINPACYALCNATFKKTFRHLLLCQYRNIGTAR
# Assay: CHRM4 blockers of acetylcholine calcium response – CHO cells, Fluo-8 calcium fluorescence, primary screen (AID 624125);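 note: 0% = acetylcholine EC80 with DMSO and 100% = DMSO without agonist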
# Settings: CHO-hM4 cells, ACh EC80, Fluo-8 calcium fluorescence; at 3 µM; stronger effect = higher value
row,Structure (SMILES),inhibition
1,Cc1ccc(CNC(=O)Cn2cnc(S(=O)(=O)N3CCCCC3)c2)o1,-2.52% (inactive)
2,COc1cc(/C=C(\C#N)C(=O)Nc2ccc3ccccc3c2)c([N+](=O)[O-])cc1OC,28.5% (active)
3,Cc1ccc(S(=O)(=O)N2CCC(C(=O)N[C@@H](C)C(=O)NCc3ccccc3)CC2)cc1,-7.25% (inactive)
4,OC(c1ccccc1)(c1ccccc1)C1CCN(CCCOc2ccccc2)CC1,91.6% (active)
5,CC(C)(C)N(CC#CCC(O)(c1ccccc1)C1CCCC1)CCO (stereo unspecified),31.3% (active)
6,Cn1cccc1C(=O)N1CCc2ccccc2C1,10.4% (inactive)
7,Cc1cccc(NC(=O)c2nc(S(=O)(=O)Cc3ccccc3)ncc2Cl)c1,51.3% (active)
8,Cc1cc(S(=O)(=O)N2CCOCC2)ccc1OCC(=O)Nc1cccc(C(F)(F)F)c1,14.2% (inactive)
9,Cc1c(Cl)cccc1NC(=O)CSc1ccc(-c2cccnc2)nn1,4.65% (inactive)
10,OCCC1CN(Cc2cccc(OC3CCCC3)c2)CCN1Cc1ccsc1 (stereo unspecified),2.69% (inactive)
11,O=C(CN1CCCCCC1)N1c2ccccc2Sc2ccc(C(F)(F)F)cc21,98% (active)
12,COc1ccccc1CNC(=O)c1ccc(Cl)c(S(=O)(=O)N2CCCC2)c1,-5.41% (inactive)
13,Fc1ccccc1COc1ccccc1CNCc1ccncc1,-4.74% (inactive)
14,C#CC(CCN1CCCCC1)(OC)c1ccccc1 (stereo unspecified),44.6% (active)
15,CCCOc1ccc(F)cc1-c1cc(C(=O)NCc2ccc(F)cc2)[nH]n1,-9.17% (inactive)
16,O=C(C1CCCO1)N1CCN(C(=S)Nc2cccc(Cl)c2)CC1 (stereo unspecified),0.97% (inactive)
17,Cc1sc2ncnc(N3CCC(C(=O)NNC(=O)c4ccc(F)cc4)CC3)c2c1C,-17.4% (inactive)
18,CCc1ccc(S(=O)(=O)NCC(O)COc2ccc(OC)cc2)cc1 (stereo unspecified),-13% (inactive)
19,CCNS(=O)(=O)c1ccc(NC(=O)Nc2cccc(C(F)(F)F)c2)cc1,30.8% (active)

row,Structure (SMILES),inhibition
1,COCCn1c(SCC(=O)Nc2ccc(F)cc2F)nc2c(c1=O)SCC2,-3.44% (inactive)
2,COc1cc(/C=C2\SC(=O)NC2=O)ccc1OCc1ccc(Cl)nc1,-5.37% (inactive)
3,COc1ccc(COC(=O)c2n[nH]c3ccccc23)cc1F,3.64% (inactive)
4,COc1ccc(-c2onc3ccc(C(C)=O)cc23)cc1,-10.7% (inactive)
5,COc1ccc(NC(=O)N(C)C[C@H]2Oc3ccc(NC(=O)C4CC4)cc3C(=O)N([C@H](C)CO)C[C@@H]2C)cc1,-10% (inactive)
6,Cc1cc2c(cc1C)N(Cc1ccccc1)C1=NCCCN12,10.6% (inactive)
7,OC(C#CCN1CCOCC1)(c1ccccc1)C1CCCCC1 (stereo unspecified),10.4% (inactive)
8,CCC(=O)OCc1c(C(F)(F)F)nn(C)c1Oc1cccc(C(F)(F)F)c1,9.7% (inactive)
9,COc1ccc(OC)c(/C=N/NC(=O)c2ccc[n+](CC(=O)c3ccccc3)c2)c1,-5.54% (inactive)
10,C[C@H](NC(=O)c1nc[nH]c1C(=O)NCC(=O)OC(C)(C)C)C(=O)OCc1ccccc1,17.7% (inactive)
11,Cc1ccc(S(=O)(=O)N2CCCC2C(=O)OCc2nc3sc(C)c(C)c3c(=O)[nH]2)cc1 (stereo unspecified),-8.5% (inactive)
12,C=CCn1c(N)cc(=O)nc1SCC(=O)Nc1cccc2ccccc12,0.21% (inactive)
13,CC(C)[C@@H]1COC(c2cccc(C3=N[C@H](C(C)C)CO3)c2)=N1,7.38% (inactive)
14,CS(=O)(=O)c1ccc(C(=O)NNC(=O)c2cccs2)cc1,0.8% (inactive)
15,CCC(C)NCCOCCOc1ccc(Br)cc1C (stereo unspecified),6.84% (inactive)
16,O=C1CC[C@@H](C(=O)N2CSC[C@@H]2C(=O)Nc2ccc(C(F)(F)F)cc2)N1,-9.06% (inactive)
17,Cc1n[nH]c(=O)c2c(NC(=O)CSc3cc(Cl)ccc3Cl)oc(C)c12,-3.66% (inactive)
18,COC(=O)c1ccc2nc(-c3ccccc3)c(Cc3ccc(OC)cc3C)n2c1,11.4% (inactive)
19,Cc1nn(Cc2ccccc2)c(C)c1CNC(=O)c1ccc(F)c(S(=O)(=O)N2CCOCC2)c1,-8.04% (inactive)

row,Structure (SMILES),inhibition
1,COc1ccc(S(=O)(=O)NC2(C(F)(F)F)N=C3SCCN3C2=O)cc1 (stereo unspecified),-9.21% (inactive)
2,Nc1scc[n+]1Cc1cccc2cccnc12,-7.43% (inactive)
3,Cc1ccc(S(=O)(=O)N2CCCCC2)cc1NC(=O)CCNC(=O)c1ccccc1Cl,-5.04% (inactive)
4,CCN(CC)CCNCC(=O)Nc1ccc(Oc2ccccc2)cc1,-0.82% (inactive)
5,C=CC1=C(C(=O)O)N2C(=O)[C@@H](NC(=O)/C(=N\OCC(=O)O)c3csc(N)n3)[C@H]2SC1,-25.2% (inactive)
6,CN(Cc1cccnc1)C(=O)c1cc(COc2ccc3ncccc3c2)on1,44.2% (active)
7,CCCC(=O)Nc1ncnc2c1ncn2[C@@H]1O[C@@H]2OP(=O)(O)OC[C@H]2[C@H]1OC(=O)CCC,-12.4% (inactive)
8,Cc1c([N+](=O)[O-])c(N)nn1C,-10.8% (inactive)
9,O=C(CN1C(=O)/C(=C\c2ccc(C(F)(F)F)cc2)Sc2ccccc21)NCc1ccco1,14.8% (inactive)
10,CCCN1C(=O)C(NC(C)=O)c2cc(OC)ccc21 (stereo unspecified),13.9% (inactive)
11,O=C1NC(=O)C(c2ccc(Cl)cc2)N1 (stereo unspecified),-2.3% (inactive)
12,CCn1c2ccccc2c2cc(NC(=S)N3CCOCC3)ccc21,3.52% (inactive)
13,Clc1ccc(C=NC23CN4CN(CN(C4)C2)C3)cc1,-1.64% (inactive)
14,CC1(C)CC(N2CCN(C(c3ccccc3)c3ccccc3)CC2)=CC(=[N+]2CCCCC2)C1,56.8% (active)
15,CC(C)c1ccc(OCC(O)CN2CCN(c3ccccn3)CC2)cc1 (stereo unspecified),-9.52% (inactive)
16,CCCCC(=O)NNC(=S)NC(=O)C(c1ccccc1)c1ccccc1,59.9% (active)
17,O=C(c1ccccc1)C(O)(CN1CCCCC1)c1ccccc1 (stereo unspecified),5.71% (inactive)
18,COc1ccc(OCCCCN2CCC(C)CC2)cc1,9.1% (inactive)
